Compound activity: PubChem BioAssay, The Scripps Research Institute Molecular Screening Center
GPR151 ag: activates the human receptor GPR151; Q8TDV0; PathHunter beta-arrestin GPR151 cells, luminescence; activation, % at 11.2 µM; 1% of 650,000 active; AID 1508602; in the data active = activation above about 4.9%
FBW7 activator: activators of human E3 ligase FBW7. normalized activity (activation), % at 26.1 µM. Q969H0. 0.13% of 650,000 active. AlphaScreen FBW7–phospho-cyclin E peptide binding, activator screen; in the data active = normalized activity above about 1.9%;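 note: purified mutant Fbw7 with reduced substrate affinity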
Target sequence (Q969H0 whole entry, looked up): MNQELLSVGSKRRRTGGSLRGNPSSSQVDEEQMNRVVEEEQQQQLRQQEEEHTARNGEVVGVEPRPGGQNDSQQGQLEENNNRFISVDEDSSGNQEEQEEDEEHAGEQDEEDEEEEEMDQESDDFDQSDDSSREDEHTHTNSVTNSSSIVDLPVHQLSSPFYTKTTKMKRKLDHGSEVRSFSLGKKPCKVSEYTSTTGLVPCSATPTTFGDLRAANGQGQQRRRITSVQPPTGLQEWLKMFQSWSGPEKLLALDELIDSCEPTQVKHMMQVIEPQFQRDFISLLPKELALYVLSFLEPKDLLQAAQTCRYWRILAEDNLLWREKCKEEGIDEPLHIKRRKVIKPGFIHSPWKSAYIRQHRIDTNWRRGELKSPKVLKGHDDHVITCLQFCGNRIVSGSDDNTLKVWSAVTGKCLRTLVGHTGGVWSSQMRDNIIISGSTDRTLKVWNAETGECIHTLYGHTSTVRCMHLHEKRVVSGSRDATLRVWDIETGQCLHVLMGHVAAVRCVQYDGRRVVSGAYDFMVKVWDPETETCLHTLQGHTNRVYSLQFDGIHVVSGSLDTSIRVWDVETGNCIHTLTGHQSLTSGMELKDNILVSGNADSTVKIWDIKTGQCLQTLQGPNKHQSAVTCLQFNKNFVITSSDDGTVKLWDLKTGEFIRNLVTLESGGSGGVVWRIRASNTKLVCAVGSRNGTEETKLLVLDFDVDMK
TEAD-YAP inh: TEAD-YAP interaction inhibition | HEK-TIYL cells, TEAD-Gal4/YAP UAS-luciferase luminescence | inhibition, % at 9.12 µM | 1.4% of 640,000 active | AID 1259422; in the data active = inhibition above about 32%
MITF inh: human MITF inhibition, primary screen; inhibition, % at 2.6 µM; AlphaScreen MITF homodimerization, bead proximity signal; O75030; 0.91% of 650,000 active; AID 1259374; in the data active = inhibition above about 50%
MITF inh conf: human MITF inhibition, confirmation | shares compounds with MITF inh | AlphaScreen MITF homodimerization, biotin/His-MITF beads | inhibition, % at 2.6 µM | 16% of 4,700 active | AID 1259372;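 active = inhibition above a cutoff derived from the DMSO control wells, cut at about 28% in these data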;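 note: inhibitors lower the bead chemiluminescence by keeping MITF from dimerizing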
AS interf DR: AlphaScreen optical interference, dose response counter-screen | shares compounds with MITF inh | 6% of 480 active | IC50, µM | AID 1259373 | AlphaScreen optical interference counterscreen, cell-free; call rule not given here
AS interf ctr: AlphaScreen optical interference, counter-screen; inhibition, % at 2.6 µM; AID 1259376; 7.6% of 4,700 active; shares compounds with MITF inh; LysRS AlphaScreen counterscreen, signal interference, triplicate;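 active = inhibition above a cutoff derived from the DMSO control wells, cut at about 30% in these data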
Hits are given with their value; – = inactive; · = no result shown. Only some compounds are listed: those with a hit (about 3.5% of all), similar ones and a draw of the others.

SMILES	GPR151 ag	FBW7 activator	TEAD-YAP inh	MITF inh	MITF inh conf	AS interf ctr	others
Cc1cccc(NC(=O)c2nc(S(C)(=O)=O)ncc2Cl)c1	–	–	–	–	·	·
O=C(CNC(=O)C1CCCCC1)NNC(=S)NC(=O)c1ccccc1[N+](=O)[O-]	–	–	–	–	·	·
CSc1nnc(C)c(=O)n1COC(=O)c1ccccc1I	–	–	–	–	·	·
COc1ccc(S(=O)(=O)N2CCCCC2C(=O)O)cc1 (configuration not stated)	–	–	–	68.3	–	–
Cc1cc2ccccc2n2c(=O)n(Cc3ccncc3)nc12	–	–	–	–	·	·
Brc1c(OCCn2ccnc2)ccc2ccccc12	–	–	–	57	–	–
Cc1cc(/C=C2\NC(=O)N(Cc3ccccc3F)C2=O)c(C)n1-c1ccc([N+](=O)[O-])cc1	–	–	–	–	·	·
CN(Cc1cnn(-c2ccc(F)cc2)c1)c1nncc(-c2ccccc2)n1	–	–	–	–	·	·
COc1cccc(CN2CCN(C3CCCC3)CC2)c1	–	–	–	64.9	–	–
O=C(N/N=C/c1ccc(Cl)cc1)c1n[nH]c2c1CCCC2	–	–	–	–	·	·
O=[N+]([O-])c1ccc(CN2CCC(N3CCN(c4ccccc4)CC3)CC2)cc1	–	–	–	78	–	–
CCOC(=O)c1c(-c2ccc(F)cc2)csc1NC(=O)CCN1CCN(CC)CC1	–	–	–	71	–	–
CC[C@H](C)[C@@H]1NC(=O)[C@H]2CN(C(=O)Nc3cccc(F)c3)CCN2C1=O	–	–	–	58	75	–	AS interf DR=–
O=c1cc(-c2ccccn2)[nH][nH]1	–	–	–	114	110	101
O=C(NCCc1ccc(Cl)cc1)c1cc(S(=O)(=O)N2CCOCC2)ccc1F	–	–	–	–	·	·
Cc1ccc2oc(-c3ccc(C)c(NC(=O)C4CCCCC4)c3)nc2c1	–	–	–	–	·	·
Clc1ccc(CN2CCN(C3CCCCC3)CC2)cc1	–	–	–	67	–	–
N#C/C(=C\c1cccc(Cl)c1Cl)C(N)=S	–	–	–	–	·	·
O=C(CNCCN1CCOCC1)NCc1ccc2c(c1)OCO2	–	–	–	84	–	–
O=C(CSc1nnnn1-c1ccccc1)Nc1ccc(O)cc1	–	–	–	–	·	·
CC(C)(C)c1ccc(OCCn2cncn2)c(Cl)c1	–	–	–	57.7	31.9	–	AS interf DR=–
CCOc1ccc(C2C(C#N)=C(N)OC3=C2C(=O)CCC3)cc1 (configuration not stated)	–	–	–	54	–	–
N#Cc1ccccc1NC(=O)CN1CCN(Cc2ccccc2)CC1	–	–	–	60.1	–	–
N#Cc1cc2c(nc1SC1CC(=O)N(c3ccccc3)C1=O)CCCCC2 (configuration not stated)	–	–	–	–	·	·
CCn1cc(/C=C/c2nc(O)c([N+](=O)[O-])c(=O)[nH]2)c2ccccc21	–	–	–	–	·	·
SMILES	GPR151 ag	FBW7 activator	TEAD-YAP inh	MITF inh	MITF inh conf	AS interf ctr	others
Cc1nnc(SCc2nc3ccccc3[nH]2)n1C	–	–	–	74	–	–
COC(=O)C1=C(C)OC(N)=C(C#N)C1c1cccc(F)c1 (configuration not stated)	–	–	–	–	·	·
Cc1nnc(NC(=O)CSc2ncnc3c2cnn3-c2cccc(Cl)c2)s1	–	–	–	–	·	·
Cc1ccc(O)c(NC(=O)c2cc(C3CC3)on2)c1	–	–	–	–	·	·
CCOC(=O)c1cccc(Nc2cc(C)nc3c(C)cc(C)cc23)c1	–	–	–	–	·	·
CCOc1ccc(CN2CCN(Cc3cc(OC)ccc3OC)CC2)cc1	–	–	–	79	–	–
Cc1cc(Cl)c(OCCOCCn2ccnc2)c(Br)c1	–	–	–	75	–	–
CCOc1ccccc1C1NC(=O)NC(C)=C1C(=O)OCc1ccc2c(c1)OCO2 (configuration not stated)	–	–	–	–	·	·
COc1ccc(CN2CCN(Cc3ccc(SC)cc3)CC2)cc1OCc1ccccc1	–	–	–	55	–	–
CCC(C)c1ccccc1OCCCNCCCOC (configuration not stated)	–	–	–	60	–	–
COc1ccc(C2CC(C(F)(F)F)n3nc(C(=O)Nc4ccc(C)cc4)cc3N2)cc1OC (configuration not stated)	–	–	–	–	·	·
